# About 83,000 compounds went through this panel and 20% of them were active in at least one assay; those are over-represented in the sample as a whole.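 Activity criterion: percent growth below 10, measured after cells in 96-well plates were exposed to a single compound concentration for 48 hours.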 A number with no mark means an inactive call. Active and inactive are the calls of the source.
# Tests used:
# Assay in all cases: NCI-60 one-dose screen, 48 h (100 = growth as untreated, 0 = no growth, -100 = all killed)
# Conditions in all cases: 10 µM unless noted
# HCT-15 colon = tested on: HCT-15 colon
# HT29 colon = tested on: HT29 colon
# SNB-75 CNS = tested on: SNB-75 CNS
# SNB-19 CNS = tested on: SNB-19 CNS
# U251 CNS = tested on: U251 CNS
# PC-3 prostate = tested on: PC-3 prostate
# SK-MEL-5 melanoma = tested on: SK-MEL-5 melanoma
# UACC-62 melanoma = tested on: UACC-62 melanoma
# LOX IMVI melanoma = tested on: LOX IMVI melanoma
# SK-MEL-28 melanoma = tested on: SK-MEL-28 melanoma
# SK-MEL-2 melanoma = tested on: SK-MEL-2 melanoma
# EKVX NSCLC = tested on: EKVX NSCLC
# SN12C renal = tested on: SN12C renal
# UO-31 renal = tested on: UO-31 renal
# TK-10 renal = tested on: TK-10 renal
# ACHN renal = tested on: ACHN renal
# CAKI-1 renal = tested on: CAKI-1 renal
# A498 renal = tested on: A498 renal
# CCRF-CEM leukemia = tested on: CCRF-CEM leukemia
# MOLT-4 leukemia = tested on: MOLT-4 leukemia
SMILES,growth (HCT-15 colon),growth (HT29 colon),growth (SNB-75 CNS),growth (SNB-19 CNS),growth (U251 CNS),growth (PC-3 prostate),growth (SK-MEL-5 melanoma),growth (UACC-62 melanoma),growth (LOX IMVI melanoma),growth (SK-MEL-28 melanoma),growth (SK-MEL-2 melanoma),growth (EKVX NSCLC),growth (SN12C renal),growth (UO-31 renal),growth (TK-10 renal),growth (ACHN renal),growth (CAKI-1 renal),growth (A498 renal),growth (CCRF-CEM leukemia),growth (MOLT-4 leukemia)
CC/C=C\C[C@H](O)C/C=C1/C(=O)C(Cl)=C[C@@H]1C/C=C\CCCC(=O)O,16.2%,18.7%,71.7%,74.7%,17.5%,43.7%,69.1%,1.46% (active),4.09% (active),43.7%,54%,63.9%,22.8%,64.2%,78.9%,45.3%,79.1%,134%,2.58% (active),40.5%
Nc1cccc2c1CN(C1CCC(=O)NC1=O)C2=O (stereo not given),105%,101%,88.4%,88.9%,97%,91%,103%,114%,99.8%,111%,113%,94.7%,106%,101%,132%,105%,95.6%,84.8%,98.7%,95.1%
COc1cc2c(cc1OCCCCn1c(-c3cc(=O)c4ccccc4o3)nc3ccccc31)N=C[C@@H]1CCCN1C2=O,106%,102%,101%,93.1%,75.3%,94.9%,93.6%,99.4%,68.5%,124%,26.7%,129%,102%,35.8%,157%,93.1%,82.8%,121%,49.4%,82.4%
O=C(Nc1cccc(Cl)c1)c1cc([N+](=O)[O-])ccc1O,61.7%,49.8%,67.8%,53.3%,47.5%,35.4%,16.7%,18%,34%,28.6%,5.35% (active),60.5%,55.1%,45.5%,61%,59.9%,52.6%,8.44% (active),46.4%,35.7%
CSc1ccccc1C#C/C=C\C#Cc1ccccc1N1CCCCC1=O,112%,94.9%,118%,111%,93.6%,77.7%,101%,78.5%,91.8%,153%,70.8%,91.5%,98.3%,34.6%,151%,97.7%,95%,107%,60%,104%
CC(=O)Oc1cccc(OC(C)=O)c1OC(C)=O,101%,110%,88.4%,105%,95.6%,89.6%,93.8%,96.8%,95.2%,104%,103%,95.4%,99.4%,76.6%,107%,102%,84%,87.3%,100%,82.4%
Nc1ccccc1C#C/C=C\C#Cc1cccc(O)c1,44.1%,76.2%,42.8%,88.4%,43%,64.2%,34%,23.8%,45.8%,81.7%,20.2%,71.8%,67.2%,12.4%,83.8%,36.4%,31.3%,78.6%,32%,27.1%
CCN1C(=O)N[C@H]2[C@@H]3NC(=O)c4ccc(Cl)n4[C@@H]3C[C@]21O,13.4%,2.91% (active),-2.5% (active),-8.44% (active),-5.63% (active),9.77% (active),-28.7% (active),-20.9% (active),-6.47% (active),-6.88% (active),-37% (active),10.8%,-1.6% (active),37.3%,4.37% (active),14.9%,31%,-0.0737% (active),-7.16% (active),0.842% (active)
CC(Br)C(OC(=O)c1ccccc1Cl)c1cc2c(cc1Br)OCO2 (stereo not given),86.9%,85.5%,67.4%,93.7%,95.9%,82.8%,87%,72.5%,92.1%,94.5%,90.4%,76.6%,98.9%,49.1%,82.1%,88.2%,70%,88.5%,103%,75.6%
CC(=O)Nc1ccc2c(c1)/C(=C\C=C/c1ccc([N+](C)(C)C)cc1)c1ccccc1-2,89.1%,59.2%,-1.84% (active),36.6%,26%,68.4%,36.1%,100%,80.1%,66.3%,80.9%,57.7%,16.6%,64.5%,103%,73.2%,65.8%,86%,67.3%,63.6%
Cc1cccc2cc(/C=C/C(=O)/C=C/c3ccc(Cl)cc3)c(=O)[nH]c12,43.6%,7.76% (active),79.7%,49.5%,10.6%,33.8%,91.2%,30.4%,4.24% (active),75.4%,91%,62.5%,47.6%,69.7%,105%,60.5%,91.1%,63.1%,14.7%,32.4%
Cc1c(C2=NNC(c3ccc4c(c3)OCO4)C2)[n+]([O-])c2ccccc2[n+]1[O-] (stereo not given),103%,110%,88.9%,103%,110%,96%,97.9%,118%,96.1%,113%,81.4%,91.5%,108%,84.6%,183%,108%,107%,94.7%,97.7%,105%
O=C1C2=C(C(=O)c3c(O)ccc(O)c31)N(c1cccnc1)Cc1ccccc1O2,-32.8% (active),-60.4% (active),22.1%,5.25% (active),2.04% (active),-31.7% (active),11.4%,-76.5% (active),-64.6% (active),-72% (active),-42.6% (active),2.08% (active),-43.8% (active),-83.5% (active),-99.2% (active),-85.4% (active),-96.2% (active),99%,-1.32% (active),-18.5% (active)
CCOc1ccc(/C=C/C=N/NC(N)=S)cc1,58.4%,62.1%,80.9%,95.8%,90.1%,94.1%,96%,81.9%,77.4%,102%,108%,95.5%,80.4%,38.3%,74.1%,80.2%,83.9%,77.7%,62.6%,35.8%
O=C1Nc2cc(Cl)ccc2/C1=C/c1ccc(N2CCOCC2)s1,112%,97.3%,101%,86.6%,96.7%,92.5%,104%,103%,106%,114%,91.4%,105%,104%,85.9%,-3.94% (active),114%,100%,87.1%,99.8%,92.8%
